In ChEMBL document CHEMBL1961873, “Compounds: GSK PKIS; Assays: Nanosyn kinase panel” (2012):
“And” between values parts separate entries of the source, which are not always exact repeats. Equal entries are not always repeated.

What was measured:
[1] = biological target: T1, Ephrin type-B receptor 2 (Homo sapiens) (UniProt P29323); details: at 1 µM
T1 sequence (whole entry): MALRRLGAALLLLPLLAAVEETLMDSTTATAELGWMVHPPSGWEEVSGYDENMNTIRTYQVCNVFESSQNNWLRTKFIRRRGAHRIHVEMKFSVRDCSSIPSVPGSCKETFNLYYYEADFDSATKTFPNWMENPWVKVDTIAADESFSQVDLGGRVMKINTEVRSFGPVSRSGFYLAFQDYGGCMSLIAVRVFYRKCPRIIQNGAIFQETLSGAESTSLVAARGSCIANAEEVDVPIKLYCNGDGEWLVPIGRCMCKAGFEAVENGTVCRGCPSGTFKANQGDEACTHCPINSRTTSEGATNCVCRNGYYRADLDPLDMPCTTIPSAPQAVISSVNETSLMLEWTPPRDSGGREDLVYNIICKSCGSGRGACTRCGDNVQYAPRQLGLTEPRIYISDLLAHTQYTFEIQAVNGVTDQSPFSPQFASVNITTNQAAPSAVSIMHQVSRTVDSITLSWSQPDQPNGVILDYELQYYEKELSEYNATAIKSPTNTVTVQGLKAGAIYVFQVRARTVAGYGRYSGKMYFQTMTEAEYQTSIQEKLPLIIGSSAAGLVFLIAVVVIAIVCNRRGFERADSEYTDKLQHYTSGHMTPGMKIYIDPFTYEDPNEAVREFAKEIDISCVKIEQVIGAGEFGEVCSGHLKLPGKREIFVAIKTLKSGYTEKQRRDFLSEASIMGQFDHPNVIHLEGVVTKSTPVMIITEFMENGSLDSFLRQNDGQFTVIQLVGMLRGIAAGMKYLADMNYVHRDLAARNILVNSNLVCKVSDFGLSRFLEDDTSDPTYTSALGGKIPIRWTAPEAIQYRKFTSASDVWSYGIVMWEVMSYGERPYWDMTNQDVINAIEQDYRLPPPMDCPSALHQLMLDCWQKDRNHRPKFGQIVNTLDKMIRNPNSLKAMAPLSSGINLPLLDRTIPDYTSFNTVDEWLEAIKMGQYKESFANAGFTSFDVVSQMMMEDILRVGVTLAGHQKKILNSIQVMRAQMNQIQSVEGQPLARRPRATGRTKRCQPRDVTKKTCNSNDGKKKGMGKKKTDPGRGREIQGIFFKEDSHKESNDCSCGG

[2] = biological target: T2, Ephrin type-B receptor 3 (Homo sapiens) (UniProt P54753); details: at 0.1 µM
T2 sequence (whole entry): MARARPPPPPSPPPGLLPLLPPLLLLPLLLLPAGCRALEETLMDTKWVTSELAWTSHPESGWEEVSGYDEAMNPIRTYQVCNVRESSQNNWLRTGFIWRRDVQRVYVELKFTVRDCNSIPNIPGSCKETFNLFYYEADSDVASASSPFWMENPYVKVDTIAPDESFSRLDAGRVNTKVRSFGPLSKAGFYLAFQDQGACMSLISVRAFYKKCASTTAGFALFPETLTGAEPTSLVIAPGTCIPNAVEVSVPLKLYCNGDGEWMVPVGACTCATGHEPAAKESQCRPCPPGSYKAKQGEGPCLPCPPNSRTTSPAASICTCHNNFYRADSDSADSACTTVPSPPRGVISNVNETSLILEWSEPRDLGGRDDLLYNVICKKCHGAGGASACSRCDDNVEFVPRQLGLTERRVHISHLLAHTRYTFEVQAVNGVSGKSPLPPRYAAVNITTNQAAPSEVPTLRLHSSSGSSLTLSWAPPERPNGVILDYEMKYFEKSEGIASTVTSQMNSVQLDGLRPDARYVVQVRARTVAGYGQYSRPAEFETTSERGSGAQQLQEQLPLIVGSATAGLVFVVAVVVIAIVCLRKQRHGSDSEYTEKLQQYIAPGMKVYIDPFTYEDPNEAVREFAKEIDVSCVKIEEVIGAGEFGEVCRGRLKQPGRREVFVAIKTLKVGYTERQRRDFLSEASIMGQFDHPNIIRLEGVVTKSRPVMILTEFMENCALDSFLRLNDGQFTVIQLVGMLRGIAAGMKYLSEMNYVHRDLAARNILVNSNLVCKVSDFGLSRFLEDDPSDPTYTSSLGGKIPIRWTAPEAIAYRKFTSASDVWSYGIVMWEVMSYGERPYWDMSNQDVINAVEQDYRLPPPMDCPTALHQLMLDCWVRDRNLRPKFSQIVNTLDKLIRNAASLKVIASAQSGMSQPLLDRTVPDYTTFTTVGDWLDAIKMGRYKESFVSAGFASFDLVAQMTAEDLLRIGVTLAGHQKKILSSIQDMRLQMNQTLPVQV

[3] = biological target: T2, Ephrin type-B receptor 3 (Homo sapiens); details: at 1 µM
[4] = biological target: T3, Ephrin type-B receptor 4 (Homo sapiens) (UniProt P54760); details: at 0.1 µM
T3 sequence (whole entry): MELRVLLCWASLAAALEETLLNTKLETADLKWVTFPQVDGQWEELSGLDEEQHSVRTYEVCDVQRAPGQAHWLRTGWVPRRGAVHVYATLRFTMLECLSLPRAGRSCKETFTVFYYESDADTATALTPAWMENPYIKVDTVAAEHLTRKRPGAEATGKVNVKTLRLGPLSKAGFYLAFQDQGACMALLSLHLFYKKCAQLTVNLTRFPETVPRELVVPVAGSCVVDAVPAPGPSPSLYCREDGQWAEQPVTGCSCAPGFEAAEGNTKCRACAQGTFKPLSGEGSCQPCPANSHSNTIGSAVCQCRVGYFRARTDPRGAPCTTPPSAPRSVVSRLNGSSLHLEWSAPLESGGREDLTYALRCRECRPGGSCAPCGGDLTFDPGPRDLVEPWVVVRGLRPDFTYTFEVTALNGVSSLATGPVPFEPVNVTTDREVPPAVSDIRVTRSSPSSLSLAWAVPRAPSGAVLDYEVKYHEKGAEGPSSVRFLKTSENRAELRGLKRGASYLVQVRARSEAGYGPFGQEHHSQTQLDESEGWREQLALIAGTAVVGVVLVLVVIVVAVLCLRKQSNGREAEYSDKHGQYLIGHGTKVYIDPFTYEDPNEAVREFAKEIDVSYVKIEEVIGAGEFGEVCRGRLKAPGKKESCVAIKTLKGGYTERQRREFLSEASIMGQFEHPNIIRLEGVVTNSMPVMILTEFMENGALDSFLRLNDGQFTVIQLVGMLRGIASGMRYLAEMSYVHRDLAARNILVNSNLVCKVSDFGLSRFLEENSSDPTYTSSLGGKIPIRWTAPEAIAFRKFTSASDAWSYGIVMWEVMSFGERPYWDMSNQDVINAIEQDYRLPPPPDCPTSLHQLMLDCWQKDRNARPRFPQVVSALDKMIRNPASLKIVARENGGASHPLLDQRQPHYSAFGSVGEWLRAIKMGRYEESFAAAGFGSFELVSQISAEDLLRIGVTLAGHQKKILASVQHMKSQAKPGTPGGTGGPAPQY

[5] = biological target: T3, Ephrin type-B receptor 4 (Homo sapiens); details: at 1 µM
[6] = biological target: Receptor tyrosine-protein kinase erbB-2 (Homo sapiens) (UniProt P04626); details: at 0.1 µM
[7] = biological target: Receptor tyrosine-protein kinase erbB-2 (Homo sapiens) (UniProt P04626); details: at 1 µM
[8] = biological target: Receptor tyrosine-protein kinase erbB-4 (Homo sapiens) (UniProt Q15303); details: at 0.1 µM
[9] = biological target: Receptor tyrosine-protein kinase erbB-4 (Homo sapiens) (UniProt Q15303); details: at 1 µM
[10] = biological target: Tyrosine-protein kinase Fer (Homo sapiens) (UniProt P16591); details: at 0.1 µM;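 further: reported figures are averaged percent inhibition of FER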
Sequence of Tyrosine-protein kinase Fer (Homo sapiens) (P16591 whole entry, looked up): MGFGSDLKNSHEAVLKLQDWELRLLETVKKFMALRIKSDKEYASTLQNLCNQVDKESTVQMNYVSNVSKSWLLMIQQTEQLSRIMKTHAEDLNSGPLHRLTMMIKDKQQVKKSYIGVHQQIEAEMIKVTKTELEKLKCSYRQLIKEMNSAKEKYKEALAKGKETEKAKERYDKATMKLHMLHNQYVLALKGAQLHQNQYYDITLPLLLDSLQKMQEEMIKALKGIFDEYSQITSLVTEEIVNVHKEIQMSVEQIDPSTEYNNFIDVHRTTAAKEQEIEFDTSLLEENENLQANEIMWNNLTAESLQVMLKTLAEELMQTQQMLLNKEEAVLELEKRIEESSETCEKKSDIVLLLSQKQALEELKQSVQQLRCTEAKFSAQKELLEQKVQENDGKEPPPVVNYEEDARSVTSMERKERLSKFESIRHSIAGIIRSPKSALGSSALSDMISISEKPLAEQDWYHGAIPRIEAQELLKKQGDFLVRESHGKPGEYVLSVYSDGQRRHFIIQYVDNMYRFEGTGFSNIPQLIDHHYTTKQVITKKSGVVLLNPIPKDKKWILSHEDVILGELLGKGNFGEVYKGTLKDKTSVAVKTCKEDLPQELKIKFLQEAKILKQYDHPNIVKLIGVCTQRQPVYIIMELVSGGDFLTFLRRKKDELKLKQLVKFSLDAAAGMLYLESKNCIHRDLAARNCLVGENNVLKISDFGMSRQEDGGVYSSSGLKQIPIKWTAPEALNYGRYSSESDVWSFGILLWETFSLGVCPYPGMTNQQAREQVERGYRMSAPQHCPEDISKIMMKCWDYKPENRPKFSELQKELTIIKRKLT

Sequence of Receptor tyrosine-protein kinase erbB-2 (Homo sapiens) (P04626 whole entry): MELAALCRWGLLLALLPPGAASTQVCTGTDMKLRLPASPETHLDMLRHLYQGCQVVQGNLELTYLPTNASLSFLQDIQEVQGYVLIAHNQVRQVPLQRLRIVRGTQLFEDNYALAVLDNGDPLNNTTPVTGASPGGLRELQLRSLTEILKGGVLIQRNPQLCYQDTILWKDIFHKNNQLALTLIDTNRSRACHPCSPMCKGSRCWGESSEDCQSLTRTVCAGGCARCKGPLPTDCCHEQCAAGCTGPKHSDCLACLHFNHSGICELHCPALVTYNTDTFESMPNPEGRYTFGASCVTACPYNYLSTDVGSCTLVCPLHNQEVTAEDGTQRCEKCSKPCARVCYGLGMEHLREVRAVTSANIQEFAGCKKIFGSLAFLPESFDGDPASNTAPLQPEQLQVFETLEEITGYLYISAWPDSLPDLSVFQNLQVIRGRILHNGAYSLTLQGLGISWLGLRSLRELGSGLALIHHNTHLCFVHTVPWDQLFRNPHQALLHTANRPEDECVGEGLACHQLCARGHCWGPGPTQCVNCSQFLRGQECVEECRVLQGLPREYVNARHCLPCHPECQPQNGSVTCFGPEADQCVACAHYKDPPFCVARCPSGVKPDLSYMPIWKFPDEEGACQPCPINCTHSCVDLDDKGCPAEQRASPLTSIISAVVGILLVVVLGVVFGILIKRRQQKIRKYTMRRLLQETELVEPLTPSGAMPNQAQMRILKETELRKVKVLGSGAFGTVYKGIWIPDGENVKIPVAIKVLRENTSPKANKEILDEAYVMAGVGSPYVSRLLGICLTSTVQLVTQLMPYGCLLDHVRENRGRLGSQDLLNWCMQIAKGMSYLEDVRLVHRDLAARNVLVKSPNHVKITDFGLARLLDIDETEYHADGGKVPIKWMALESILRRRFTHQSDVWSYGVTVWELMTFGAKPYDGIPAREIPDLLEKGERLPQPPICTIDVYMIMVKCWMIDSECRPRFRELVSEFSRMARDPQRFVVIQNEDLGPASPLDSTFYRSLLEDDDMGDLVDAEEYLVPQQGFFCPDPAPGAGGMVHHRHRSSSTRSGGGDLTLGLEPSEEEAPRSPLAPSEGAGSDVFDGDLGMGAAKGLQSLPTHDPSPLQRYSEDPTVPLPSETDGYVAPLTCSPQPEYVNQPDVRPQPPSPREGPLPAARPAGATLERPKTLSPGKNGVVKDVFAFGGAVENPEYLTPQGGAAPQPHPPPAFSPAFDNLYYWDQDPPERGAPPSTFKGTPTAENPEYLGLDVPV
Sequence of Receptor tyrosine-protein kinase erbB-4 (Homo sapiens) (Q15303 whole entry): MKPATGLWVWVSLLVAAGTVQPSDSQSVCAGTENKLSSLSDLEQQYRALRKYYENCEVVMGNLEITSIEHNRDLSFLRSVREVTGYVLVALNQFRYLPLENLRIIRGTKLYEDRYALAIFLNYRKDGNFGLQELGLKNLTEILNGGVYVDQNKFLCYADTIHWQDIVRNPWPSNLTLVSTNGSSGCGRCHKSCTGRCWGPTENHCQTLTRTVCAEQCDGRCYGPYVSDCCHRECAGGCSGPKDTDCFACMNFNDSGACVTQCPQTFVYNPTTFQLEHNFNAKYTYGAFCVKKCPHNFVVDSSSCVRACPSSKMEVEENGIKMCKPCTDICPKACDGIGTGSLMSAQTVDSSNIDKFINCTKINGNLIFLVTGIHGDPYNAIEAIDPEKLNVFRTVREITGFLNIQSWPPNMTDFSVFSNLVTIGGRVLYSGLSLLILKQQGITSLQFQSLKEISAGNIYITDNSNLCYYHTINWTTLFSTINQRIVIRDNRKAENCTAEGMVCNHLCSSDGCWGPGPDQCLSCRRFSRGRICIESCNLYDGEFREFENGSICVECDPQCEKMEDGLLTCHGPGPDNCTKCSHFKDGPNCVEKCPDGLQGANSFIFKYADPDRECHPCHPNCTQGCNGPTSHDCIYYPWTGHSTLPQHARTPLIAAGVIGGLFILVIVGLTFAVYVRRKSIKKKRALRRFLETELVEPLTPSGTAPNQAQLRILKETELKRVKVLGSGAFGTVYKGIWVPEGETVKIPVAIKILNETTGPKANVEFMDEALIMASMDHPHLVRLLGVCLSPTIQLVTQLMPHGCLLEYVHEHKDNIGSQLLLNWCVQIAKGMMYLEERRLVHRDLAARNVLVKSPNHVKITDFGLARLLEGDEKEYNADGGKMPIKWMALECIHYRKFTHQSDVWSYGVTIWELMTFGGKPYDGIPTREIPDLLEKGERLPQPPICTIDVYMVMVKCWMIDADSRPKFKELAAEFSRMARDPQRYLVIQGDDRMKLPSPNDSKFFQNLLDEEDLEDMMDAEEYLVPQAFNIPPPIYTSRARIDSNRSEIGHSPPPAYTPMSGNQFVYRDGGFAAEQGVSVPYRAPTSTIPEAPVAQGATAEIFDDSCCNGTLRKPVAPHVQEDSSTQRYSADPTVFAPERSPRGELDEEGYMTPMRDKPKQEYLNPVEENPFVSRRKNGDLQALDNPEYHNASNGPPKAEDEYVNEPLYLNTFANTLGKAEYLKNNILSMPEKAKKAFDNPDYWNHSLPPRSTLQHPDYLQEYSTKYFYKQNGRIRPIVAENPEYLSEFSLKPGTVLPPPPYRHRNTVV

SMILES: COc1cccc(Nc2nccc(-c3cnn4ncccc34)n2)c1
- inhibition [1]: 36%
- inhibition [2]: 1.65%
- inhibition [3]: -3.88%
- inhibition [4]: 2.75%
- inhibition [5]: 16.1%
- inhibition [6]: -0.16%
- inhibition [7]: 1.64%
- inhibition [8]: 8.21%
- inhibition [9]: 3.05%
- inhibition [10]: 9.45%

SMILES: Cc1cc(O)cc(C)c1/C=C/c1cncc(C(=O)OC(C)(C)C)c1
- inhibition [1]: 68%
- inhibition [2]: 17.4%
- inhibition [3]: 49.2%
- inhibition [4]: 24.8%
- inhibition [5]: 70.4%
- inhibition [6]: 1.78%
- inhibition [7]: 2.48%
- inhibition [8]: 8.1%
- inhibition [9]: 16.1%
- inhibition [10]: 4.09%

SMILES: O=C1Nc2ccccc2/C1=C1\CCc2cc(O)ccc21
- inhibition [1]: 9.85%
- inhibition [2]: 7.65%
- inhibition [3]: 3.73%
- inhibition [4]: 1.66%
- inhibition [5]: 2.84%
- inhibition [6]: 0.88%
- inhibition [7]: -3.46%
- inhibition [8]: 8.95%
- inhibition [9]: 13.7%
- inhibition [10]: 7%

SMILES: CCOc1ccc2c(-c3ccnc(Nc4cc(OC)cc(C(F)(F)F)c4)n3)cnn2n1
- inhibition [1]: 8.72%
- inhibition [2]: 2.9%
- inhibition [3]: 1.21%
- inhibition [4]: 2.17%
- inhibition [5]: 1.74%
- inhibition [6]: 2.32%
- inhibition [7]: 2.46%
- inhibition [8]: 4.82%
- inhibition [9]: 4.44%
- inhibition [10]: 2.36%

SMILES: OCCCNc1nccc(-c2c(-c3ccc(F)cc3)nn3cc(C(F)(F)F)ccc23)n1
- inhibition [1]: 28.2%
- inhibition [2]: 4.77%
- inhibition [3]: 1.45%
- inhibition [4]: 1.6%
- inhibition [5]: 7.56%
- inhibition [6]: 0.24%
- inhibition [7]: -0.41%
- inhibition [8]: 8.07%
- inhibition [9]: 14.4%
- inhibition [10]: 1.98%

SMILES: COC(=O)Nc1nc2cc(Oc3ccc(NC(=O)Nc4ccccc4)cc3)ccc2[nH]1
- inhibition [1]: 4.12%
- inhibition [2]: 3.87%
- inhibition [3]: 1.72%
- inhibition [4]: 0.78%
- inhibition [5]: 0.42%
- inhibition [6]: 3.5%
- inhibition [7]: 3.12%
- inhibition [8]: 7.18%
- inhibition [9]: 7.92%
- inhibition [10]: 2.73%

SMILES: COc1cc2c(cc1Nc1nc(Nc3cccc(F)c3C(N)=O)c3cc[nH]c3n1)N(C(=O)CN1CCN(C(C)C)CC1)CC2
- inhibition [1]: 3.39%
- inhibition [2]: 1.98%
- inhibition [3]: 0.18%
- inhibition [4]: 1.3%
- inhibition [5]: 2.98%
- inhibition [6]: 2.36%
- inhibition [7]: 3.48%
- inhibition [8]: 16.9%
- inhibition [9]: 59.7%
- inhibition [10]: 8%

SMILES: COc1cc(N2CCN(C(C)C)CC2)ccc1Nc1nc(Nc2cccc(F)c2C(=O)O)c2cc[nH]c2n1
- inhibition [1]: 12.6%
- inhibition [2]: 3.69%
- inhibition [3]: 6.24%
- inhibition [4]: 2.82%
- inhibition [5]: 2.84%
- inhibition [6]: 3.72%
- inhibition [7]: 5.93%
- inhibition [8]: 11.7%
- inhibition [9]: 11.2%
- inhibition [10]: 32.5%

SMILES: Cc1cc(O)cc(C)c1/C=C/c1cncc(C(N)=O)c1
- inhibition [1]: 56.7%
- inhibition [2]: 5.06%
- inhibition [3]: 9.99%
- inhibition [4]: 9.23%
- inhibition [5]: 46.1%
- inhibition [6]: 5.08%
- inhibition [7]: -0.51%
- inhibition [8]: 12.7%
- inhibition [9]: 14.4%
- inhibition [10]: 2%

SMILES: COc1cc(Nc2ncc(-c3ccccc3)o2)cc(OC)c1
- inhibition [1]: 11.5%
- inhibition [2]: 3.34%
- inhibition [3]: 3.15%
- inhibition [4]: 1.28%
- inhibition [5]: 4.64%
- inhibition [6]: 2.1%
- inhibition [7]: 3.72%
- inhibition [8]: 9.38%
- inhibition [9]: 14.6%
- inhibition [10]: 0.58%

SMILES: CN1CCN(Cc2ccc(-c3cc4ncnc(Nc5ccc(OCc6cccc(F)c6)c(Cl)c5)c4s3)o2)CC1
- inhibition [1]: 8.33% and 7.32%
- inhibition [2]: 3.73% and 7.71%
- inhibition [3]: 4.63% and 4.53%
- inhibition [4]: 0.3% and 3.67%
- inhibition [5]: 6.48% and 3.12%
- inhibition [6]: 5.26% and 7.95%
- inhibition [7]: 62.3% and 65%
- inhibition [8]: 81.7% and 91.1%
- inhibition [9]: 93% and 97.8%
- inhibition [10]: 1.93% and 6.27%

SMILES: NS(=O)(=O)c1cccc(N/C=C2\C(=O)Nc3ccccc32)c1
- inhibition [1]: 10.8%
- inhibition [2]: 5.46%
- inhibition [3]: 2.58%
- inhibition [4]: 4.23%
- inhibition [5]: 3.73%
- inhibition [6]: 1.3%
- inhibition [7]: -0.02%
- inhibition [8]: 13.3%
- inhibition [9]: 14.6%
- inhibition [10]: 3.91%

SMILES: CC(C)c1ccc(-c2cc(-c3c[nH]nc3-c3ccccn3)ccn2)cc1
- inhibition [1]: 5.4%
- inhibition [2]: 3.79%
- inhibition [3]: 1.74%
- inhibition [4]: 0.47%
- inhibition [5]: 2.78%
- inhibition [6]: 0.79%
- inhibition [7]: -1.43%
- inhibition [8]: 4.41%
- inhibition [9]: 6.32%
- inhibition [10]: 2.22%

SMILES: NC(=O)c1ccc2c(-c3ccnc(NCCCO)n3)c(-c3ccc(F)cc3)nn2c1
- inhibition [1]: 40.3%
- inhibition [2]: 4.52%
- inhibition [3]: 4.65%
- inhibition [4]: 4.6%
- inhibition [5]: 11.4%
- inhibition [6]: 2.1%
- inhibition [7]: 3.13%
- inhibition [8]: 16.8%
- inhibition [9]: 39%
- inhibition [10]: 6.31%

SMILES: CCN1CCC(C(=O)Nc2n[nH]c3nnc(-c4cccc(F)c4F)cc23)CC1
- inhibition [1]: 0.53%
- inhibition [2]: 0.69%
- inhibition [3]: 1.64%
- inhibition [4]: 0.49%
- inhibition [5]: -0.12%
- inhibition [6]: 1.2%
- inhibition [7]: 0.02%
- inhibition [8]: -0.85%
- inhibition [9]: 0.79%
- inhibition [10]: -0.15%
